Bioassay records as filed in PubChem.
Wnt act = activates Wnt/beta-catenin signaling in a reporter cell assay; activator, plate reader; activation, % at 9.35 µM; 300,000 tested, 1.2% active; AID 743398; in the data active means activation above about 30%, passing the limit was not always enough
miR122 inh = miR-122 inhibition in Huh7 cells; Huh7 miR-122 Renilla luciferase sensor, 48 h; neutral wells = 0, positive control = 100; activation (reporter increase), % at 12.5 µM; 340,000 tested, 0.3% active;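 active means mean replicate activation score at least 90 and every replicate individually at or above 90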;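 further: higher luciferase means less miR-122 activity so hits act as miR-122 inhibitors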
MITF act = MITF TRPM1 promoter activation in melanoma cells; SK-MEL-5 TRPM1-promoter luciferase, 24 h; % of positive control, neutral wells = 0; activation, % at 12.5 µM; 300,000 tested, 0.75% active; AID 588334;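 active means mean activation of at least 80% with every replicate also reaching 80%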
esBAF inh = inhibitors of esBAF chromatin remodeling in mouse ES cells | 350,000 tested, 2% active | reporter increase, % at 12.5 µM | AID 602393 | Bmi1-luciferase knock-in reporter, 24 h; 100% = twice the neutral-well signal; in the data active means activation above about 40%;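 further: a rise in the Bmi1 reporter signal indicates esBAF inhibition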
HIV Env fusion = blocks HIV Env-driven cell-cell fusion; HeLa-JRFL Env/CEM21 cell fusion, luciferase; inhibition, % at 12.3 µM; 360,000 tested, 1.1% active; AID 651610;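 active means mean replicate inhibition score of at least 50 and every replicate individually at or above 50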
Each line names hits and unclear results; the compound was inactive in the other large screens. In the library only some 3.4% were active in any assay of this set; here they are far more common.

COc1ccc(C(C)=O)cc1CC(C(=O)c1ccccc1)N(C)C (stereo unspecified)	esBAF inh 41
CC1(C)CN=C(Nc2nc3ccccc3s2)S1	esBAF inh 50 (no result: Wnt act, HIV Env fusion)
CCCN1[C@@H]2c3ccc(-c4ccccc4)c(=O)n3C[C@H]1[C@H](CO)[C@H]2C(=O)OC	none (no result: Wnt act, MITF act, HIV Env fusion)
CCN(CC)c1ccc(C=C2C(=O)N(C)C(=S)N(C)C2=O)o1	none (no result: esBAF inh, HIV Env fusion)
COC(=O)[C@H]1[C@H](CO)[C@H]2Cn3c(ccc(-c4ccccc4F)c3=O)[C@@H]1N2CC1CCCC1	none (no result: Wnt act, miR122 inh, MITF act)
CC=Cc1ccc2n(c1=O)C[C@@H]1[C@@H](CO)[C@H](C(=O)OC)[C@H]2N1S(=O)(=O)c1ccccc1C (mixture of isomers)	none (no result: Wnt act, MITF act, HIV Env fusion)
CCC(C)NC(=O)CCC(=O)OC1O[C@H]2OC3(C)CC[C@H]4[C@H](C)CCC(C1C)C24OO3 (stereo partly specified)	none (no result: miR122 inh)
N#Cc1cccc(-c2ccc([C@H]3[C@H](CO)N4CCCCN(C(=O)Cc5ccccc5)C[C@@H]34)cc2)c1	none (no result: Wnt act, MITF act, esBAF inh, HIV Env fusion)
COc1ccc(-c2cc(=NCCC(=O)O)c3cc(C)ccc3o2)cc1	MITF act 112, esBAF inh 69
CC(Cc1ccc(O)cc1)NCC(O)c1cc(O)cc(O)c1 (stereo unspecified)	HIV Env fusion 74
Cc1ccc(OCCOc2cccc(C=C3C(=O)NC(=O)NC3=O)c2)cc1	Wnt act 37 (no result: miR122 inh)
S=C(NCCc1ccccc1)N1Cc2ccc(Br)cc2-n2nncc2C1	none (no result: MITF act)
COc1cccc(-c2ccc3n(c2=O)C[C@@H]2[C@@H](CO)[C@H](C(=O)O)[C@H]3N2Cc2ccccc2F)c1	none (no result: Wnt act, miR122 inh, MITF act)
Fc1cccc(F)c1-c1nc(-c2ccc(Cl)cc2)no1	Wnt act 65, esBAF inh 64 (no result: miR122 inh, MITF act)
CC[C@@H]1c2ccccc2[C@@H]2CC[C@H]1N2c1ccccc1	none (no result: miR122 inh, MITF act, esBAF inh)
S=C(NCCc1ccccc1)N1Cc2cc(Br)ccc2-n2nncc2C1	HIV Env fusion 57 (no result: MITF act)
CC(=O)c1c(C)n(C2CCCCC2)c2ccc(O)cc12	HIV Env fusion 62 (no result: miR122 inh, esBAF inh)
O=C(Cc1cccnc1)N1CCCCN2[C@@H](CO)[C@@H](c3ccc(/C=C/c4ccccc4)cc3)[C@@H]2C1	none (no result: Wnt act, MITF act, esBAF inh, HIV Env fusion)
CCCCn1c(=O)c(C=Nc2cccnc2Cl)c(O)n(CCCCl)c1=O	Wnt act 51 (no result: miR122 inh, esBAF inh)
CCOC(=O)[C@@H]1[C@@H]2NC(=S)N[C@@]1(C)Oc1ccccc12	none (no result: Wnt act, miR122 inh, MITF act, esBAF inh)
O=C(O)[C@@H]1[C@@H](CO)[C@@H]2Cn3c(ccc(-c4ccccc4)c3=O)[C@H]1N2CC1CCCCC1	none (no result: Wnt act, MITF act, HIV Env fusion)
CC(=O)OC(C)(C)/C=C/C(=O)[C@](C)(O)[C@H]1[C@H](O)C[C@@]2(C)[C@@H]3CC=C4[C@H](C[C@H](O)C(=O)C4(C)C)[C@]3(C)C(=O)C[C@]12C	none (no result: Wnt act, HIV Env fusion)
COc1ccc(-c2ccc3n(c2=O)C[C@@H]2[C@@H](CO)[C@H](C(=O)O)[C@H]3N2C(=O)c2ccccc2F)cc1	none (no result: Wnt act, miR122 inh, MITF act)
CC(C)Oc1ccc(CC2(CCc3ccncc3)C(=O)NC(=O)NC2=O)cc1	none (no result: miR122 inh, MITF act)
O=C1C=CC(=O)C2C1C1(Cl)C(Cl)=C(Cl)C2(Cl)C1(Cl)Cl (stereo unspecified)	HIV Env fusion 66 (no result: esBAF inh)
COc1ccc(C(C)=O)cc1CC(C(=O)c1ccc(C)cc1)N(C)C (stereo unspecified)	none (no result: miR122 inh, esBAF inh)
COC1=C(C)C(=O)C2=C(C1=O)C(CO)N1C(C#N)C3CC4C(C1C2N1CCOC41)N3C (stereo unspecified)	HIV Env fusion 67 (no result: MITF act, esBAF inh)
O=C(Cc1ccccc1)N1CCCCN2[C@H](C1)[C@H](c1ccc(C#Cc3ccccc3)cc1)[C@@H]2CO	none (no result: Wnt act, MITF act, esBAF inh, HIV Env fusion)
COc1cccc(NP(=O)(Oc2ccc(Cl)cc2)Oc2ccc(Cl)cc2)c1	none (no result: miR122 inh, esBAF inh)
COc1ccc(CC2(CCc3ccncc3)C(=O)NC(=O)NC2=O)cc1OC	Wnt act 37
COC(=O)[C@H]1[C@H](CO)[C@H]2Cn3c(ccc(C4=CCCCC4)c3=O)[C@@H]1N2Cc1cccnc1	none (no result: Wnt act, MITF act, HIV Env fusion)
C[C@H](Cc1ccc(OCC(=O)O)cc1)NC[C@H](O)c1cccc(Cl)c1	none (no result: miR122 inh, MITF act, esBAF inh)
CC(C)CC#Cc1ccc([C@@H]2[C@H](CO)N3CCCCN(C(=O)Cc4ccccn4)C[C@@H]23)cc1	none (no result: Wnt act, MITF act, HIV Env fusion)
Nc1ccccc1C(=O)OCCc1ccccc1	Wnt act 68, MITF act 85 (no result: HIV Env fusion)
CC(=O)OC(C)(C)/C=C/C(=O)C(C)(O)C1C(O)CC2(C)C3CC=C4C(CC(O)C(=O)C4(C)C)C3(C)C(=O)CC12C (stereo unspecified)	HIV Env fusion 65 (no result: MITF act, esBAF inh)
COc1ccc(C#Cc2ccc([C@H]3[C@H](CO)N4CCCCN(C(=O)Cc5cccnc5)C[C@@H]34)cc2)cc1	none (no result: Wnt act, MITF act, esBAF inh, HIV Env fusion)
CCCCOC(=O)c1ccccc1N	none (no result: HIV Env fusion)
Cc1ccc2c(c1N)C(=O)c1ccccc1C2=O	Wnt act 44, MITF act 95, esBAF inh 55 (no result: HIV Env fusion)
CCC(C)C(NC(=O)CCCNC(=O)CCC(=O)OC1O[C@H]2OC3(C)CC[C@H]4[C@H](C)CCC(C1C)C24OO3)C(=O)O (stereo partly specified)	HIV Env fusion 58
CC[n+]1c(/C=C/N(C)c2ccccc2)sc2ccc(Cl)cc21	HIV Env fusion 79 (no result: miR122 inh)
CCN1[C@@H]2c3ccc(-c4cccc(OC)c4)c(=O)n3C[C@H]1[C@H](CO)[C@H]2C(=O)OC	none (no result: Wnt act, MITF act, HIV Env fusion)
N#CC1C(C#N)C2CCC1C1C2N1c1ccccc1 (stereo unspecified)	Wnt act 47
CC(C)CC#Cc1ccc([C@H]2[C@H](CO)N3CCCCN(C(=O)Cc4ccccn4)C[C@@H]23)cc1	none (no result: Wnt act, MITF act, HIV Env fusion)
COc1ccc(-c2ccc3c(c2)CN(C(=S)NCCc2ccccc2)Cc2cnnn2-3)cc1	miR122 inh 119 (no result: MITF act)
CCN(CC)c1ccc(/C=C2\C(=O)NC(=S)N(C)C2=O)o1	Wnt act 37 (no result: MITF act)
O=P(Nc1ccccc1)(Nc1ccccc1)Oc1ccc(Cl)cc1	miR122 inh 322 (no result: HIV Env fusion)
CC[n+]1c(/C=C/C=C/c2ccc(N(C)C)cc2)sc2ccccc21	none (no result: MITF act, esBAF inh)
